Inconclusive results are not listed. A call without a number means that no potency is given here. Activity calls are given as the source filed them. Calls come from the whole dose curve; as a rule, active = well fitted inhibition curve with a large enough effect; inconclusive = small, poorly fitted or top-dose-only effect; inactive = flat fitted curve, though single readings scatter.
Potency is the fitted concentration of half-maximal effect.

The subject of the first assay is PC49. Nature of the assay: qHTS profiling for inhibitors of Plasmodium falciparum proliferation (AID 504749). Note: nearly all actives have a fitted effect of over 60% in size. The following applies: P. falciparum in erythrocytes, SYBR Green DNA, 72 h; series mostly up to 28.7 µM. The essentials:
(§1)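 Infected RBCs, 0.3% parasitemia/2.5% Hct final; cpd 72 h, 37 C, 5% CO2; lysis buffer with saponin/triton/SYBR Green I, o/n RT dark; FI 485/535; norm. to artemisinin (0.29 uM) and DMSO.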
For the molecule `O=P(O)(O)OC[C@H]1O[C@](O)(COP(=O)(O)O)[C@@H](O)[C@@H]1O`, the Potency result was “inactive”.

`NC(=O)Oc1ccc(Cc2ccccc2)cc1`: the Potency result was “inactive”.

For the molecule `O=C(O)CCC(=O)c1ccc(-c2ccccc2)cc1`, the Potency result is “inactive”.

On to `COc1cc(NCCCC(C)N)c2ncccc2c1` (stereo not given), for which the Potency result was “inactive”.

With `CCCOc1cc(N)ccc1C(=O)OCCN(CC)CC`, the Potency result is “inactive”.

With `CCCCCCCCCCCCOCCCN`, the Potency entry was “inactive”.

As to `O=S(=O)(O)CC(S)CS` (stereo not given), the Potency entry is “inactive”.

For `O=C1[O][Bi][O]c2ccccc21`, the Potency result was “inactive”.

Take `Cc1ccc(S(=O)(=O)O)cc1C`: the Potency entry was “inactive”.

On to `CN1C(=O)C[C@@H](C(=O)N[C@@H](Cc2cnc[nH]2)C(=O)N2CCC[C@H]2C(N)=O)NC1=O`, for which the Potency result is “inactive”.

Take `Cc1cc(-c2ccc(N=Nc3ccc4c(S(=O)(=O)O)cc(S(=O)(=O)O)c(N)c4c3O)c(C)c2)ccc1N=Nc1ccc2c(S(=O)(=O)O)cc(S(=O)(=O)O)c(N)c2c1O`: the Potency entry is “inactive”.

For `NC(=S)NS(=O)(=O)c1ccc(N)cc1`, the Potency result was “inactive”.

On to `COC(=O)CC[C@H](N)C(=O)O`, for which the Potency entry was “inactive”.

Regarding `Cc1nc(NS(=O)(=O)c2ccc(N)cc2)nc(C)c1Br`, the Potency entry is “inactive”.

As for `NCC(O)CC(=O)O` (stereo not given), the Potency result was “inactive”.

For the molecule `CCCCCCCCCCCC(=O)N(CCO)CCO`, the Potency result was “inactive”.

For the molecule `CC(C)(COP(=O)(O)OP(=O)(O)OC[C@H]1O[C@@H](n2cnc3c(N)ncnc32)[C@H](O)[C@@H]1OP(=O)(O)O)C(O)C(=O)NCCC(=O)NCCS` (stereo not given in full), the Potency result was “inactive”.

With `COc1ccc(/C=C/C(=O)OCCC(C)C)cc1`, the Potency entry is “inactive”.

On to `O=C1c2ccccc2CN2C(=O)c3ccccc3CN12`, for which the Potency result was “inactive”.

As for `CC1=CC(=O)NS(=O)(=O)O1`, the Potency result was “inactive”.

For the molecule `CC(CNC(=O)c1cccnc1)NC(=O)c1cccnc1` (stereo not given), the Potency result is “inactive”.

As to `CC(C)(C)CC(C)(C)c1cc(Cc2cc(C(C)(C)CC(C)(C)C)cc(-n3nc4ccccc4n3)c2O)c(O)c(-n2nc3ccccc3n2)c1`, the Potency result is “inactive”.

On to `CCCCC(CC)COS(=O)(=O)O` (stereo not given), for which the Potency entry is “inactive”.

Take `CCc1ccc(S(=O)(=O)O)cc1`: the Potency entry is “inactive”.

Take `CO[C@H]1C[C@@H]2CC[C@@H](C)[C@@](O)(O2)C(=O)C(=O)N2CCCC[C@H]2C(=O)O[C@H]([C@H](C)C[C@@H]2CC[C@@H](OC(=O)C(C)(CO)CO)[C@H](OC)C2)CC(=O)[C@H](C)/C=C(\C)[C@@H](O)[C@@H](OC)C(=O)[C@H](C)C[C@H](C)/C=C/C=C/C=C/1C`: the Potency entry is “inactive”.

As for `CN1C(=O)OC(C)(C)C1=O`, the Potency entry is “inactive”.

Take `CC(=O)[C@H]1CC[C@H]2[C@@H]3C=CC4=CC(=O)CC[C@@]4(C)[C@H]3CC[C@]12C`: the Potency entry is “inactive”.

With `CCC(C)[C@@H](N)C(=O)O` (stereo not given in full), the Potency result was “inactive”.

On to `O=C(O)C1=C(CSc2nnnn2CS(=O)(=O)O)CS[C@@H]2[C@H](NC(=O)[C@H](O)c3ccccc3)C(=O)N12`, for which the Potency entry is “inactive”.

Take `CCCCO`: the Potency entry was “inactive”.

Turning to `NC(=O)[C@@H]1CCCN1C(=O)[C@H](Cc1cnc[nH]1)NC(=O)[C@@H]1CCC(=O)N1`, the Potency result was “inactive”.

As to `CCOc1ccc(S(=O)(=O)O)c2cccnc12`, the Potency entry is “inactive”.

On to `[O-][N+](=Nc1ccccc1)c1ccccc1`, for which the Potency entry was “inactive”.

In the case of `CN[C@@H]1[C@H](O[C@H]2[C@H](O[C@H]3[C@H](O)[C@@H](O)[C@H](N=C(N)N)[C@@H](O)[C@@H]3N=C(N)N)O[C@@H](C)[C@]2(O)C=O)O[C@@H](CO)[C@H](O)[C@H]1O`, the Potency result is “inactive”.

Take `CCC(O)c1ccccc1` (stereo not given): the Potency entry is “inactive”.

On to `NC(=O)[C@H]1O[C@@H](O)[C@H](O)[C@@H](O)[C@@H]1O`, for which the Potency entry is “inactive”.

As to `CCN(CC)CCOC(=O)c1cccnc1`, the Potency result is “inactive”.

On to `CCOC(C)OCC`, for which the Potency entry is “inactive”.

As for `NC(=O)C1c2ccccc2CCc2ccccc21`, the Potency result was “inactive”.

Turning to `Nc1nc(=O)n([C@@H]2CS[C@H](CO)O2)cc1F`, the Potency entry is “inactive”.

A further assay has as its system SC27B. Described as above. The following applies: P. falciparum in erythrocytes, SYBR Green DNA, 72 h; series mostly up to 28.7 µM. The essentials:
as §1
In the case of `O=P(O)(O)OC[C@H]1O[C@](O)(COP(=O)(O)O)[C@@H](O)[C@@H]1O`, the Potency result is “inactive”.

As for `NC(=O)Oc1ccc(Cc2ccccc2)cc1`, the Potency entry was “inactive”.

Turning to `O=C(O)CCC(=O)c1ccc(-c2ccccc2)cc1`, the Potency result is “inactive”.

For `COc1cc(NCCCC(C)N)c2ncccc2c1` (stereo not given), the Potency is 11.2 µM (active).

Take `CCCOc1cc(N)ccc1C(=O)OCCN(CC)CC`: the Potency result is “inactive”.

On to `CCCCCCCCCCCCOCCCN`, for which the Potency result is “inactive”.

As to `O=S(=O)(O)CC(S)CS` (stereo not given), the Potency result is “inactive”.

For the molecule `O=C1[O][Bi][O]c2ccccc21`, the Potency result is “inactive”.

Take `Cc1ccc(S(=O)(=O)O)cc1C`: the Potency result was “inactive”.

With `CN1C(=O)C[C@@H](C(=O)N[C@@H](Cc2cnc[nH]2)C(=O)N2CCC[C@H]2C(N)=O)NC1=O`, the Potency entry is “inactive”.

As for `Cc1cc(-c2ccc(N=Nc3ccc4c(S(=O)(=O)O)cc(S(=O)(=O)O)c(N)c4c3O)c(C)c2)ccc1N=Nc1ccc2c(S(=O)(=O)O)cc(S(=O)(=O)O)c(N)c2c1O`, the Potency entry is “inactive”.

Turning to `NC(=S)NS(=O)(=O)c1ccc(N)cc1`, the Potency entry was “inactive”.

Take `COC(=O)CC[C@H](N)C(=O)O`: the Potency entry is “inactive”.

As for `Cc1nc(NS(=O)(=O)c2ccc(N)cc2)nc(C)c1Br`, the Potency result was “inactive”.

As to `NCC(O)CC(=O)O` (stereo not given), the Potency entry is “inactive”.

Consider `CCCCCCCCCCCC(=O)N(CCO)CCO`, for which the Potency result is “inactive”.

As to `CC(C)(COP(=O)(O)OP(=O)(O)OC[C@H]1O[C@@H](n2cnc3c(N)ncnc32)[C@H](O)[C@@H]1OP(=O)(O)O)C(O)C(=O)NCCC(=O)NCCS` (stereo not given in full), the Potency result was “inactive”.

With `COc1ccc(/C=C/C(=O)OCCC(C)C)cc1`, the Potency entry is “inactive”.

Regarding `O=C1c2ccccc2CN2C(=O)c3ccccc3CN12`, the Potency result was “inactive”.

With `CC1=CC(=O)NS(=O)(=O)O1`, the Potency entry is “inactive”.

For the molecule `CC(CNC(=O)c1cccnc1)NC(=O)c1cccnc1` (stereo not given), the Potency result was “inactive”.

Consider `CC(C)(C)CC(C)(C)c1cc(Cc2cc(C(C)(C)CC(C)(C)C)cc(-n3nc4ccccc4n3)c2O)c(O)c(-n2nc3ccccc3n2)c1`, for which the Potency entry is “inactive”.

Take `CCCCC(CC)COS(=O)(=O)O` (stereo not given): the Potency result was “inactive”.

`CCc1ccc(S(=O)(=O)O)cc1`: the Potency result is “inactive”.

Regarding `CO[C@H]1C[C@@H]2CC[C@@H](C)[C@@](O)(O2)C(=O)C(=O)N2CCCC[C@H]2C(=O)O[C@H]([C@H](C)C[C@@H]2CC[C@@H](OC(=O)C(C)(CO)CO)[C@H](OC)C2)CC(=O)[C@H](C)/C=C(\C)[C@@H](O)[C@@H](OC)C(=O)[C@H](C)C[C@H](C)/C=C/C=C/C=C/1C`, the Potency result was “inactive”.

As for `CN1C(=O)OC(C)(C)C1=O`, the Potency entry is “inactive”.

As for `CC(=O)[C@H]1CC[C@H]2[C@@H]3C=CC4=CC(=O)CC[C@@]4(C)[C@H]3CC[C@]12C`, the Potency entry was “inactive”.

For the molecule `CCC(C)[C@@H](N)C(=O)O` (stereo not given in full), the Potency result was “inactive”.

For `O=C(O)C1=C(CSc2nnnn2CS(=O)(=O)O)CS[C@@H]2[C@H](NC(=O)[C@H](O)c3ccccc3)C(=O)N12`, the Potency result is “inactive”.

For `CCCCO`, the Potency entry was “inactive”.

Consider `NC(=O)[C@@H]1CCCN1C(=O)[C@H](Cc1cnc[nH]1)NC(=O)[C@@H]1CCC(=O)N1`, for which the Potency result was “inactive”.

In the case of `CCOc1ccc(S(=O)(=O)O)c2cccnc12`, the Potency entry was “inactive”.

For `[O-][N+](=Nc1ccccc1)c1ccccc1`, the Potency entry was “inactive”.

With `CN[C@@H]1[C@H](O[C@H]2[C@H](O[C@H]3[C@H](O)[C@@H](O)[C@H](N=C(N)N)[C@@H](O)[C@@H]3N=C(N)N)O[C@@H](C)[C@]2(O)C=O)O[C@@H](CO)[C@H](O)[C@H]1O`, the Potency entry was “inactive”.

For `CCC(O)c1ccccc1` (stereo not given), the Potency result was “inactive”.

Consider `NC(=O)[C@H]1O[C@@H](O)[C@H](O)[C@@H](O)[C@@H]1O`, for which the Potency entry is “inactive”.

In the case of `CCN(CC)CCOC(=O)c1cccnc1`, the Potency result is “inactive”.

As for `CCOC(C)OCC`, the Potency result is “inactive”.

`NC(=O)C1c2ccccc2CCc2ccccc21`: the Potency result is “inactive”.

Regarding `Nc1nc(=O)n([C@@H]2CS[C@H](CO)O2)cc1F`, the Potency result was “inactive”.
